Results published in PubChem BioAssay AID686971 (National Center for Advancing Translational Sciences (NCATS), 2013).
Hit rate of the full screen: of about 360,000 compounds, about 7,500 (2.1%) were called active. Roughly 8% stayed inconclusive and do not appear here. The full list was thinned out, with actives kept by preference. A number with no mark means an inactive call. Calls follow the shape of the dose curve; as a rule, active = well fitted cell-killing curve with a large enough effect; inconclusive = small, poorly fitted or top-dose-only effect, or effect the other way, or another doubt; inactive = no such curve, though single readings can be large or run the other way.

assay: qHTS for induction of synthetic lethality in tumor cells producing 2HG: qHTS for the HT-1080-IDH1KD cell line; conditions: HT-1080 IDH1 knockdown viability, ATP luminescence, 48 h; series mostly up to 46.1 µM; activity, negative = toxicity: at the top concentration;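 as to activity, negative = toxicity: 0% = DMSO wells and -100% = cell-free medium wells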
In short: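 CellTiter-Glo luminescence after 48 h compound exposure at 37 degrees C of IDH1-knockdown HT-1080 cells in 5% FBS RPMI. %Activity scaled between DMSO wells and cell-free media wells, with curves fitted and assigned curve classes.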
Potency is read from the fitted curve at half-maximal effect.

Row | Structure (SMILES) | activity, negative = toxicity | Potency
1 | CC(C)CC1C(=O)N(Cc2cn(CC3CCCCC3)nn2)CCS(=O)(=O)N1Cc1ccc(-c2ccc(Cl)cc2)cc1 (stereo unspecified) | -2.65% | –
2 | Nc1ncnc2c1ncn2[C@@H]1O[C@H](C(=O)N2CCCN(Cc3ccccc3F)CC2)[C@@H](O)[C@H]1O | 12.2% | –
3 | c1coc(CNc2ncnc3ccccc23)c1 | – | 20.6 µM (active)
4 | CCCc1cc(=O)[nH]c(SCC(=O)OCc2ccccc2)n1 | 0.689% | –
5 | C[C@H](CO)N1C[C@H](C)[C@@H](CN(C)Cc2ccc3c(c2)OCO3)OCc2cnnn2CCCC1=O | 21.3% | –
6 | O=C(NC1CCCC1)C1c2ccccc2OCC(=O)N1Cc1ccccc1 (stereo unspecified) | 4.14% | –
7 | CNS(=O)(=O)c1ccc2c(c1)[nH]c(=S)n2C | -8.8% | –
8 | CCCc1cc(=O)[nH]c(SCC(=O)c2c(N)n(CC(C)C)c(=O)n(C)c2=O)n1 | – | 3.26 µM (active)
9 | COC(=O)C[C@H]1C=C[C@@H](NS(=O)(=O)c2ccc(C)cc2)[C@@H](CO)O1 | 15.1% | –
10 | O=C(COC(=O)c1ccncc1)c1ccccc1 | 20.6% | –
11 | CC1CN(C(=O)CCC(=O)NCCCN2CCC(Cc3ccccc3)CC2)c2cc(Cl)ccc2O1 (stereo unspecified) | – | 16.4 µM (active)
12 | CN(/N=C/c1ccccc1)C(=S)c1ccccc1 | -5.97% | –
13 | C[C@H](CO)N1C[C@H](C)[C@H](CN(C)C(=O)c2ccncc2)OCc2ccccc2-c2c(n(C)c3ccccc23)C1=O | -7.3% | –
14 | COc1cc(C(O)c2nc(-c3cnn(C)c3)cs2)ccc1F (stereo unspecified) | -2.77% | –
15 | CCOc1ccccc1NC(=O)Cn1nnc(C(=O)NCc2cccs2)c1N | – | 0.411 µM (active)
16 | O=C(/C=C/c1ccc(N2CCOCC2)cc1)c1ccccc1 | -25.3% | –
17 | COc1cccc(NC(=O)c2nn(C34CC5CC(CC(C5)C3)C4)cc2[N+](=O)[O-])c1 | -1.16% | –
18 | COc1ccc(C(=O)Nc2ccc(C3(C#N)CCCC3)cc2)cc1OC | -14.8% | –
19 | CC1Cc2[nH][nH]c(=O)c2C(C2CCCC2)O1 (stereo unspecified) | 2.64% | –
20 | CCCCN(CCCC)CCC(O)c1cc2c(Cl)cc(Cl)cc2c2cc(C(F)(F)F)ccc12 (stereo unspecified) | – | 20.6 µM (active)
21 | COc1ccc(C(=O)N2CCCCC2c2cc(C(=O)Nc3ccc(F)c(Cl)c3)no2)cc1 (stereo unspecified) | -2.02% | –
22 | OC[C@@H]1CN(C2CCCC2)C[C@H](n2cnc3c(NC4CCC4)ncnc32)O1 | 0% | –
23 | Cc1c(C(=O)N2CCCc3ccccc32)sc2nc(-c3ccccc3)cn12 | 8.39% | –
24 | Cc1ccc(NC(=O)[C@H](Cc2ccccc2)NC(=O)CC[C@H]2O[C@@H](n3ccc(=O)[nH]c3=O)[C@H](O)[C@@H]2O)cc1C | 7.02% | –
25 | COC(=O)c1ccccc1NS(=O)(=O)c1ccc2[nH]c(=O)[nH]c2c1 | 6.48% | –
26 | CC1(C(=O)NS(=O)(=O)c2ccc(C#N)cc2)CCN1C(=O)CC1CCCC1 (stereo unspecified) | 11.5% | –

Row | Structure (SMILES) | activity, negative = toxicity | Potency
27 | COc1ccc(NC2CCCN(C(=O)c3ccccc3-c3ncc[nH]3)C2)cc1 (stereo unspecified) | -0.498% | –
28 | O=C(Nc1ccc2c(c1)OCCO2)C1c2ccccc2OCC(=O)N1Cc1ccccn1 (stereo unspecified) | 9.77% | –
29 | COc1ccc(NC(=O)NCc2ccc3c(c2)OCO3)c(OC)c1 | 12.4% | –
30 | CCOC(=O)c1ccc(NC(=O)c2nc[nH]c2C(=O)NCc2ccccc2)cc1 | 9.29% | –
31 | CC1=CC(C)(C)NC(=S)N1NC(=O)c1ccccc1Cl | 6% | –
32 | c1cc(-c2ccc3[nH]ccc3c2)n2ccnc2c1 | -28% | –
33 | CC1=C/C(=N\OS(=O)(=O)c2ccccc2)C=CC1=O | – | 20 µM (active)
34 | Cc1cc(C(=O)N/N=C/c2cc([N+](=O)[O-])cc(C)c2O)n[nH]1 | – | 16.4 µM (active)
35 | COc1cccc(/C=N/Nc2cc(C)nc(-c3ccccc3O)n2)c1O | – | 6.51 µM (active)
36 | Cc1c(NC(=O)COC(=O)/C=C/c2cccc(F)c2)c(=O)n(-c2ccccc2)n1C | 0.173% | –
37 | COc1cccc(/C=N/Nc2ccc(S(=O)(=O)Nc3ccccc3C(=O)O)cc2[N+](=O)[O-])c1O | 9.03% | –
38 | CCCCc1nc2ccc(F)cc2cc1C | 14% | –
39 | CC1C(=O)Nc2ccccc2N1C(=O)c1c(F)cccc1F (stereo unspecified) | -5.49% | –
40 | CCOC(=O)C1(CCOc2ccccc2)CCN(Cc2cc(OC)c(O)cc2Cl)CC1 | -15.4% | –
41 | O=C(COC(=O)c1ccc(S(=O)(=O)N2CCCCCC2)cc1)Nc1ccccc1C(F)(F)F | -2.66% | –
42 | CC1(C)N=C(N)NC(Nc2ccc(Cl)cc2)=N1 | 1.16% | –
43 | Cc1cc(Br)cn2c(Cc3ccccc3C(F)(F)F)c(-c3ccc(Cl)cc3)nc12 | -13.7% | –
44 | C=CCc1ccc(OCCOc2cccc(/C=N/n3cnnc3)c2)c(OC)c1 | -2.02% | –
45 | C[C@@H]1CN([C@@H](C)CO)C(=O)c2cc(NS(C)(=O)=O)ccc2O[C@@H](C)CCCCO[C@H]1CN(C)C(=O)Nc1ccc2c(c1)OCO2 | -1.65% | –
46 | CS(=O)(=O)/C(C#N)=C/c1cccn1S(=O)(=O)c1ccc([N+](=O)[O-])cc1 | -6.02% | –
47 | COc1ccc(NC(=O)CCCNC(=O)Cn2cnc3sc4c(c3c2=O)CCCC4)cc1OC | 11.8% | –
48 | CCCNC(=O)C1(C)CCN(Cc2ccc(Cl)c(Cl)c2)C1 (stereo unspecified) | -3.21% | –
49 | O=C(NNC(=O)C1CCCC1)c1ccc(F)cc1 | 14% | –
50 | Cc1cc(C(=O)CCl)c(C)n1CC1COc2ccccc2O1 (stereo unspecified) | – | 14.6 µM (active)
51 | COc1ccc(-c2nc(N)ncc2-c2ccc(Cl)cc2)c(O)c1 | -6.82% | –
